Assay outcomes: PubChem BioAssay, National Center for Advancing Translational Sciences (NCATS)
This is a sample that favours compounds with a hit; in the whole collection about 8.1% have one here.
KB-3-1 cytotox = KB-3-1 parental cell cytotoxicity; Potency, µM (top dose mostly 46.1 µM), actives largely listed as cytotoxic; 400,000 tested, 1.4% active; KB-3-1 viability, CellTiter-Glo ATP luminescence, 72 h; note: % is set by controls: 0 for no effect and ±100 for the full control effect; nearly all actives have a fitted effect of over 60% in size
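Here the drug-naive KB-3-1 line serves as comparator for MDR sub-line selectivity; cells received compound titrations, 72 h at 37 °C, then CellTiter-Glo readout.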
ELG1 repair inh = inhibitors of ELG1-dependent DNA repair in HEK293T cells. 330,000 tested, 2.3% active. HEK293T ELG1-luciferase reporter, luminescence, 16 h; DNA damage induced by 5-fluorouridine. AID 504467. Potency, µM (titrated, usually from 46.1 µM), for inactives: at the highest dose activity change, negative = inhibition, most hits filed as inhibitors; note: % is set by controls: 0 for no effect and ±100 for the full control effect; nearly all actives have a fitted effect of over 55% in size
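Overnight (16 hr) co-exposure of 2,000 cells/well to 5-fluorouridine and compound at 37 °C preceded detection. Luciferase was quantified via ONE-Glo luminescence; loss of signal denotes inhibition.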
SW480 rereplic = DNA re-replication induction in SW480 cells; SW480 DNA re-replication, Hoechst DNA content imaging, 48 h; Potency, µM (series often up to 46.1 µM), for the others: at the highest dose re-replication activation, most hits filed as activators; 340,000 tested, 1.8% active; AID 624297; note: % of control where 0% means no effect; nearly all actives have a fitted effect of over 55% in size
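Image-based DNA-content assay: after two days of treatment, nuclei were labelled with the DNA dye Hoechst and imaged, and hits were compounds raising the count of nuclei showing high fluorescence intensity.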
KB-V1 MDR tox = KB-V1 MDR subline cytotoxicity. KB-V1 MDR cells viability, CellTiter-Glo, 72 h. Potency, µM (series often up to 46.1 µM), most hits filed as cytotoxic. 400,000 tested, 3.4% active. AID 1347076; note: % is set by controls: 0 for no effect and ±100 for the full control effect; nearly all actives have a fitted effect of over 60% in size
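Cytotoxicity toward P-gp-expressing KB-V1 cells was determined as loss of CellTiter-Glo luminescence after 72 h at 37 degrees C. Compounds were tested in quantitative HTS format across a concentration range, with curves fitted to normalized data.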
MCF10A rereplic = inducers of DNA re-replication in MCF 10A breast cells. Potency, µM (highest dose often 46.1 µM), without a hit: at the top dose activity, positive = re-replication, actives largely listed as activators. 350,000 tested, 2.9% active. AID 624296. MCF 10A DNA re-replication, Hoechst nuclear intensity, 48 h; note: % of control where 0% means no effect; nearly all actives have a fitted effect of over 50% in size
The depositor's hits bear a star; i = inactive; u = inconclusive; x = no result given; [ ] = dose if it differs, or a comment. Calls come from the whole dose curve; as a rule, active = well fitted curve in the direction sought with a large enough effect; inconclusive = small, poorly fitted or top-dose-only effect, or another doubt; inactive = no such curve, though single readings can be large; an effect the other way counts as inactive or inconclusive. Potency is the fitted concentration of half-maximal effect.

SMILES	KB-3-1 cytotox	ELG1 repair inh	SW480 rereplic	KB-V1 MDR tox	MCF10A rereplic
Cc1ccc(C(=O)c2oc3ccccc3c2NC(=O)c2cc(-c3ccccc3O)n[nH]2)cc1	i	-9%	18µM*	i	9.2µM*
Cc1ccc(CN2CCN(/N=C/c3cccn3C)CC2)c(C)c1	i	u	10%	i	4%
CCN(C(=O)c1cc2c(=O)[nH]c3ccc(C)cc3c2s1)c1cccc(C)c1	i	-7%	u	i	u
Cc1cccc(Nc2nnc(-n3nc(C)cc3C)c3ccccc23)c1	i	x	x	i	x
CCn1nc(NC(=O)c2ccccn2)c2cc3cccc(C)c3nc21	i	-15%	u	i	12µM*
COc1ccc(N2CC(C(=O)Nc3ccccc3N3CCCC3)CC2=O)c(OC)c1 (stereo not drawn)	7.3µM*	-12%	21µM*	u	u
O=[N+]([O-])c1ccc(CSc2nc3ccccc3[nH]2)cc1	i	u	2%	21µM*	4%
CC(C)C[C@H](NC(=O)OC(C)(C)C)c1nnc(SCc2cccc(F)c2)o1	i	u	6%	i	7%
Cc1c(C(=O)NCCc2ccccc2)oc2ccc(S(=O)(=O)N3CCC4(CC3)OCCO4)cc12	i	u	2%	i	16%
COc1cc(-c2nnc3n(CCc4ccccc4)c(=O)c4ccccc4n23)cc(OC)c1OC	i	21µM*	5%	i	u
COc1ccccc1CNC(=O)COc1cc2c(c3oc(=O)cc(C)c13)CCC(C)(C)O2	i	u	u	16µM*	u
CCCOc1ccc(CN(C(=O)c2cccc(OC)c2)C2CCS(=O)(=O)C2)cc1 (stereo not drawn)	i	10%	-27%	i	-7%
CC(CCN1CCN(c2ccccn2)CC1)c1ccccc1 (stereo not drawn)	i	-1%	-2%	i	-7%
Cc1cc(C)cc(C(=O)NCC(=O)N2CCN(C(c3ccccc3)c3ccccc3)CC2)c1	u	-17%	u	18µM*	16µM*
N=c1c(C(=O)NCc2ccco2)cc2c(=O)n3ccccc3nc2n1CCc1ccccc1	18µM*	1%	13µM*	21µM*	8.2µM*
CC1=Nc2ccc(C)cc2/C1=C/c1c(N)n2oc(C)cc2nc1=O	u	-10%	2%	u	18µM*
CC(=O)Nc1cc[n+](CC(=O)c2ccc(Cl)cc2)cc1	i	-13%	-3%	u	5%
O=C(NCc1ccccc1)C1C2C=CC3(CN(Cc4cccnc4)C(=O)C13)O2 (stereo not drawn)	i	2%	0%	u	-19%
CCN(CC)S(=O)(=O)c1ccc(N2CCOCC2)c(NC(=O)c2ccccc2)c1	i	u	-3%	u	1%
CCCOC(=O)CN1C(=O)c2ccc(C(=O)OCCC)cc2C1=O	i	2%	-3%	i	-5%
N#Cc1cccc(C(=O)OCc2cccc(S(=O)(=O)N3CCOCC3)c2)c1	i	10%	-8%	i	2%
COc1ccc(-c2cc(=O)c3cc(OC)ccc3o2)cc1	i	u	-10%	i	-9%
O=C(/C=C/c1ccccc1)CCN1CCOCC1	u	x	8.2µM*	u	u
CCc1ccccc1N1C(=O)CC(Sc2nccc(C)n2)C1=O (stereo not drawn)	i	-1%	1%	i	-2%
Cc1cc(NC(=O)CSc2nc3c(sc4ccccc43)c(=O)n2CCCN2CCOCC2)n[nH]1	13µM*	u	7.3µM*	i	u
SMILES	KB-3-1 cytotox	ELG1 repair inh	SW480 rereplic	KB-V1 MDR tox	MCF10A rereplic
Cc1ccc(C(=O)c2cnc3cc4c(cc3c2S(=O)(=O)c2ccccc2)OCCO4)cc1	u	u	u	16µM*	u
CN1CCN(S(=O)(=O)c2ccc(NC(=O)c3ccccc3Cl)cc2)CC1	i	2%	2%	i	-21%
CC1C(c2ccccc2)N(C)C(c2ccccc2)C(C)C1(O)C#Cc1ccccc1 (stereo not drawn)	u	3%	4%	u	23µM*
CCc1ccccc1S(=O)(=O)Cc1ccc(C(=O)N2CCN(c3ccccc3OC)CC2)o1	i	23µM*	u	u	-11%
CC(=O)c1cccc(NC(=O)c2ccc(-c3ccccc3[N+](=O)[O-])o2)c1	i	u	-2%	u	18µM*
COc1cc(NS(=O)(=O)c2ccc(OC)c(C)c2C)c(OC)cc1Cl	3.3µM*	u	5.6µM*	i	u
CCc1cc2c(=O)c(-c3cnn(-c4ccccc4)c3)c(C)oc2c(CN2CCCCC2)c1O	i	-14%	2%	i	u
Cc1c(C(=O)N2CCN(CC(=O)Nc3ccccc3Cl)CC2)oc2ccc(Br)cc12	i	-11%	-11%	i	23µM*
Cc1ccc(-c2cn(S(=O)(=O)c3ccc(C)cc3)nc2N)cc1	i	-12%	-3%	13µM*	u
CC(C)NC(=O)Cn1c(SCC(=O)N2CCCCCC2)nc2ccccc21	i	-12%	-6%	15µM*	-5%
O=C(O)CCCc1ccc2ccc3cccc4ccc1c2c34	i	0%	4%	i	16µM*
COc1ccc(NCc2cc3ccccc3[nH]c2=O)cc1	i	4%	-5%[9.22 µM]	i	20%
c1ccc(-n2cnc3cc(NCc4ccco4)ccc32)cc1	23µM*	u	u	u	u
COCCNS(=O)(=O)c1cc(OC)ccc1OC	i	5%	u	i	-1%[9.22 µM]
O=C(Nc1cccc(S(=O)(=O)c2cccc(NC(=O)c3ccco3)c2)c1)c1ccco1	i	23µM*	4%	u	11%
Cc1nc(-c2ccncc2)sc1C(=O)Nc1ccc(Cl)cc1	i	u	-116%	i	1%
Cc1ccc(NC(=S)NNC(=O)Nc2ccccc2)cc1	i	u	0%	i	-4%
CC(=O)COC(=O)CCc1nc2ccccc2[nH]c1=O	i	5%	-4%	i	2%
O=C(Nc1ccccn1)C1CCN(S(=O)(=O)c2ccc3ccccc3c2)CC1	i	-16%	4%	i	2%
CCN(c1ccccc1)S(=O)(=O)c1ccc(NC(=O)c2nc(S(C)(=O)=O)ncc2Cl)cc1	5.2µM*	u	5.2µM*	u	u
COc1ccc(-c2c3c(=O)n(C)c(=O)n(C)c3c3c(-c4ccc(C)cc4)nc4ccccc4n23)cc1	i	x	x	i	x
